The list is not random: actives were taken first. Their share in the collection is about 3.2%.
DENV2 CPE: inhibitors of DENV2 cytopathic effect | DENV2-infected cells, cytopathic effect rescue, plate reader | CPE inhibition, % at 9.99 µM | hit rate 1.7% among 350,000; in the data active = CPE inhibition above about 20%, passing the limit was not always enough; inconclusive = no clear call, values can overlap the other calls; tested in BHK-21 cells;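 also: 0% = median of neutral control wells and 100% = median of positive control wells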
rRNA inh HTS: selective bacterial rRNA inhibition in E. coli; E. coli WT GFP vs humanized-ribosome RFP mutants, fluorescence, 24 h; hits give low values; DMSO median 0, no signal -100; GFP signal change (wild-type ribosome), % (test concentration not listed); hit rate 1.6% among 350,000; AID 720706;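 active = significant combined selectivity score with lowered wild-type GFP, culture density cut under 30%, mutant RFP and density less affected; inactive = any of these conditions unmet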
CaV13 FRET inh: Disruptors of the CACNA1D IQ motif to Ca2+-dependent inactivation inhibitor domain association, primary screening, Förster resonance energy transfer in intact living … | HEK cells, CFP/YFP FRET ICDI-IQ, plate reader, 10 min; percent FRET-ratio fall versus neutral wells | inhibition, % at 12.3 µM | hit rate 0.098% among 340,000;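 active = mean replicate inhibition of at least 30% and at least 1% of replicates passing that level; inconclusive = only one of the two criteria is met; inactive = neither criterion is met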;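 also: 0% = median of the neutral control wells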
PGC1a acetyl inh: modulators of PGC1a acetylation | U2OS PGC1a acetylation, AlphaScreen anti-acetyl-lysine; with virally co-expressed GCN5 acetyltransferase | inhibition, % at 15.6 µM | hit rate 0.17% among 350,000;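 active = every replicate shows inhibition of at least 40%; inconclusive = mean inhibition at least 40% but some replicate below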;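 also: 0% = neutral control wells and 100% = positive control wells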
INS-1E GSIS act: primary screen for activators of insulin secretion dependent on glucose, INS-1E cells, GLuc reporter luminescence. hit rate 0.61% among 370,000. INS-1E GLuc reporter insulin secretion, 2-3 h. activation, % at 16.6 µM;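 active = lowest replicate activation of at least 40%, so every replicate reaches that level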;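 also: 0% = median of neutral control wells and 100% = median of IBMX positive control wells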
ERAP1 inh: ERAP1 (human) enzyme inhibition; Q9NZ08; recombinant ERAP1, Leu-AMC fluorescence, 60 min; inhibition, % at 10.7 µM; hit rate 0.15% among 340,000;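 active = mean replicate inhibition of at least 30%, or all replicates individually reaching that 30% level; inactive = mean below 30% and not every replicate reaching it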;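 also: 0% = neutral control wells and 100% = L-leucinethiol positive control wells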
* marks the source's active call; other numbers are inactive results; u = inconclusive; x = not tested or not shown.

SMILES | DENV2 CPE | rRNA inh HTS | CaV13 FRET inh | PGC1a acetyl inh | INS-1E GSIS act | ERAP1 inh
COc1ccc(-c2cn(CC[C@@H]3CC[C@H](NC(=O)CCN4CCCCC4)[C@@H](CO)O3)nn2)cc1 | -5.1 | 2.0 | x | -1.0 | 13.0 | 1.0
C[C@@H]1CCCCO[C@H](CN(C)C(=O)c2ccccc2)[C@@H](C)CN([C@H](C)CO)C(=O)c2cc(NC(=O)Nc3ccc(F)cc3)ccc2O1 | 31.5* | -4.4 | x | -3.7 | 4.2 | -4.1
O=C(OC(C(=O)NCc1ccccc1)c1ccco1)c1ccccc1 (stereo not given) | 38.0* | x | x | 4.8 | x | -1.5
CCOP(=O)(c1ccccc1)C(O)c1ccc([N+](=O)[O-])cc1 (stereo not given) | 39.4* | 16.0 | -20.4 | 3.4 | 1.5 | -1.5
CCC(=O)N(C)C[C@@H]1Oc2cc(C#CC(C)(C)O)ccc2S(=O)(=O)N([C@H](C)CO)C[C@H]1C | -3.8 | 3.9 | x | -11.8 | 19.3 | 1.7
O=C(Nc1ccc2c(c1)oc1ccccc12)c1ccc2c(c1)OCO2 | x | x | -3.6 | x | x | x
CN1CCCCN2[C@H](CO)[C@@H](c3ccc(-c4ccc(F)cc4)cc3)[C@@H]2C1 | 60.8* | -1.6 | x | 6.4 | 11.6 | 0.2
Cc1ccc(OCc2ccc(Br)cc2)c([N+](=O)[O-])n1 | -9.6 | -14.7 | -4.5 | x | -2.5 | -2.7
O=C(C1=C[C@H](c2ccc(C(F)(F)F)cc2)C[C@H](OCc2ccc(CO)cc2)O1)N1CCCCCCC1 | x | x | x | -12.5 | x | x
CCOC(=O)c1c(C)[nH]c(/C(C)=N/NC(=O)c2cccnc2)c1C | 7.0 | x | -12.1 | -1.3 | 10.3 | -5.2
CCCn1c(=N)n(CC(O)COc2ccc(C)cc2)c2ccccc21 (stereo not given) | 41.4* | -26.1* | 10.1 | 29.7 | -14.4 | -2.5
COc1cccc(C(c2c(N)n(C)c(=O)n(C)c2=O)C(C)[N+](=O)[O-])c1 (stereo not given) | -1.0 | -0.5 | -3.4 | x | 17.8 | -2.8
O=S(=O)(c1ccc(F)cc1)N1CC[C@@H]2[C@H]1c1cc(C#CC3CCCCC3)ccc1N[C@@H]2CO | 12.4 | -2.7 | x | -13.3 | 3.6 | 3.8
COc1ccc(C[C@H]2CCn3cc(nn3)COC[C@H](Cc3ccccc3)NC2=O)cc1 | 3.3 | 0.5 | x | x | 15.4 | 0.5
CCCC(=O)Nc1ccc2c(c1)OC[C@@H](C)N(Cc1ccccc1F)C[C@@H](C)[C@@H](OC)CN(C)C2=O | -7.7 | -3.3 | x | 8.5 | -16.6 | -3.9
Cc1cc(-c2ccc(S(=O)(=O)N3CCN(C)CC3)s2)on1 | -4.0 | 6.9 | -2.2 | 3.0 | 42.6* | 1.1
C/C(N)=C(/C#N)C(=O)CSc1nnc(Cc2ccccc2F)n1N | 54.4* | 7.6 | -15.4 | 6.3 | -0.7 | 0.0
CC[n+]1c(/C=C/c2ccc(OC)c(OC)c2)ccc2ccccc21 | u | 47.0 | -25.2 | x | -0.8 | 16.4
COCC(=O)Nc1ccc2c(c1)[C@@H]1C[C@H](CC(=O)NCc3ccc(-c4ccccc4)cc3)O[C@@H](CO)[C@@H]1O2 | 3.9 | -6.7 | x | -2.2 | -30.5 | -3.0
O=C(C[C@@H]1CC[C@H](NC(=O)Cc2cccnc2)[C@@H](CO)O1)Nc1ccccc1 | 44.3* | 1.8 | x | -2.0 | 13.7 | 1.1
C[C@@H]1CN([C@@H](C)CO)C(=O)c2cc(-c3cccc(F)c3)cnc2O[C@@H]1CN(C)C(=O)Nc1cc(F)ccc1F | 26.1* | -2.9 | x | 12.8 | -16.9 | -0.8
COc1ccc2c3c(n(C)c2c1)[C@@H](CO)N(C(=O)c1cccc(F)c1)CC31CCN(CC2CC2)CC1 | x | 0.9 | x | x | 5.9 | x
Oc1ccccc1/C=N/[n+]1ccccc1 | 8.0 | 5.2 | -5.0 | 2.4 | 12.0 | 97.2*
CN(C)C(=O)C[C@@H]1CC[C@H](NC(=O)NC2CCCCC2)[C@H](CO)O1 | x | 3.8 | x | 8.4 | -1.3 | -1.8
CCS(=O)(=O)NCC[C@@H]1CC[C@@H](NS(=O)(=O)c2ccccc2C)[C@H](CO)O1 | 49.6* | 1.3 | x | 4.8 | -1.0 | -0.5
